Among the test systems are NCI-H23 lung; NCI-H226 lung; NCI-H322M lung; HOP-62 NSCLC; NCI-H460 lung; HOP-92 NSCLC; NCI-H522 lung; A549/ATCC NSCLC; 786-0 renal; COLO 205 colon; DU-145 prostate; K-562 leukemia; MALME-3M melanoma; MDA-MB-231 breast; RXF 393 renal; SF-268 CNS; SF-295 CNS; SF-539 CNS; UACC-257 melanoma; M14 melanoma.
What all share (assay): NCI-60 one-dose screen, 48 h (100 = growth as untreated, 0 = no growth, -100 = all killed)
Common to all, as to settings: 10 µM unless noted

The structures appear in SMILES notation. About 83,000 compounds went through this panel and 20% of them were active in at least one assay; those are over-represented in the sample as a whole.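 48-hour exposure, single concentration, 96-well plates; percent growth endpoint where 0 means no net growth. Active: below 10.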 Unmarked numbers belong to inactive results. Active and inactive are the calls of the source.

With `O=C(Nc1cccnc1Nc1ccccc1)c1cn(Cc2cccc(Oc3ccccc3)c2)nn1`, the growth is 68.3% with NCI-H23 lung; 64.7% in the test with NCI-H226 lung; 71.8% in the test on NCI-H322M lung; 78.6% in the test with HOP-62 NSCLC; 42.6% with NCI-H460 lung; 71.2% with HOP-92 NSCLC. Also, the growth was 61.3% with NCI-H522 lung; 57.9% with A549/ATCC NSCLC; 56.7% in the test on 786-0 renal; 107% in the test with COLO 205 colon; 69.8% in the test on DU-145 prostate; 33% in the test on K-562 leukemia. Further, the growth is 56.3% with MALME-3M melanoma; 57.3% in the test on MDA-MB-231 breast; 50.1% with RXF 393 renal; 53.6% in the test with SF-268 CNS; 52.3% in the test with SF-295 CNS; 42% in the test on SF-539 CNS. Further, the growth in the test on UACC-257 melanoma is 73%; in the test on M14 melanoma, 27.5%.

`Cc1cc(O)c(=O)cc2c1C[C@H]1CC(C)(C)/C=C/C[C@]3(C)Oc4cc(=O)c(O)cc(C)c4C[C@H]3C[C@H](O)[C@@]1(C)O2`: the growth was -16.7% (active) in the test with NCI-H23 lung; 11.9% in the test on NCI-H226 lung; 24.3% in the test on NCI-H322M lung; 0.636% (active) in the test with HOP-62 NSCLC; -6.53% (active) with NCI-H460 lung; 2.97% (active) in the test on HOP-92 NSCLC. For the same molecule, the growth in the test with NCI-H522 lung is -24.9% (active); in the test with A549/ATCC NSCLC, -7.87% (active); in the test with 786-0 renal, -1.45% (active); with COLO 205 colon, -14.7% (active); with DU-145 prostate it was 22.3%; in the test with K-562 leukemia, 1.9% (active). In addition, the growth is 0.782% (active) with MALME-3M melanoma; 13.5% in the test with MDA-MB-231 breast; 19.8% in the test on RXF 393 renal; 18.5% in the test with SF-268 CNS; 3.52% (active) in the test on SF-295 CNS; 6.95% (active) with SF-539 CNS. Further, the growth in the test with UACC-257 melanoma is -6.56% (active); in the test with M14 melanoma, -34% (active).

Regarding `Cc1ccc2cnc(N)c(C#Cc3cc(C(=O)Nc4ccc(CN5CCN(C)CC5)c(C(F)(F)F)c4)cnc3C)c2c1`, the growth in the test with NCI-H23 lung was -29.6% (active); in the test with NCI-H226 lung, 7.1% (active); in the test on NCI-H322M lung, 17.8%; in the test on HOP-62 NSCLC, -35.9% (active); in the test with NCI-H460 lung, -83% (active); with HOP-92 NSCLC, -32% (active). Moreover, the growth in the test with NCI-H522 lung was -10.2% (active); in the test with A549/ATCC NSCLC, -85.5% (active); in the test with 786-0 renal, -82.8% (active); with COLO 205 colon, -41.2% (active); with DU-145 prostate it was -95% (active); with K-562 leukemia it was -43% (active). In addition, the growth in the test on MALME-3M melanoma is -74.7% (active); with MDA-MB-231 breast, -70.5% (active); in the test on RXF 393 renal it was -91.2% (active); in the test with SF-268 CNS, 17.4%; in the test on SF-295 CNS, 37.4%; in the test with SF-539 CNS, -85.9% (active). For the same molecule, the growth was 31.9% in the test with UACC-257 melanoma and -90.3% (active) with M14 melanoma.

As to `C#Cc1cccc(Nc2ncnc3cc(NC(=O)CCl)ccc23)c1`, the growth is -63.5% (active) in the test on NCI-H23 lung; -42.2% (active) with NCI-H226 lung; -16.4% (active) in the test with NCI-H322M lung; -70.3% (active) in the test with HOP-62 NSCLC; -58.7% (active) in the test on NCI-H460 lung; -75.3% (active) in the test with HOP-92 NSCLC. For the same molecule, the growth with NCI-H522 lung was -66% (active); in the test with A549/ATCC NSCLC it was -23.7% (active); in the test on 786-0 renal, -79.3% (active); in the test with COLO 205 colon it was -70.4% (active); with DU-145 prostate, -96.8% (active); in the test on K-562 leukemia, -15.6% (active). Further, the growth with MALME-3M melanoma was -74.3% (active); in the test on MDA-MB-231 breast, -70.3% (active); in the test with RXF 393 renal, -86.2% (active); with SF-268 CNS it was -59.7% (active); with SF-295 CNS, -82.5% (active); in the test on SF-539 CNS, -90.9% (active). The growth with UACC-257 melanoma was -7% (active); in the test on M14 melanoma, -87.4% (active).

As for `c1ccc(-c2nc3ccccc3[nH]2)c(OCCCCCOc2ccccc2-c2nc3ccccc3[nH]2)c1`, the growth in the test with NCI-H23 lung is 80.1%; in the test with NCI-H226 lung it was 85.2%; in the test on NCI-H322M lung, 103%; with HOP-62 NSCLC, 124%; with NCI-H460 lung it was 59.6%; in the test with HOP-92 NSCLC, -21.4% (active). Besides, the growth in the test on NCI-H522 lung was 66.1%; in the test on A549/ATCC NSCLC it was 8.77% (active); with 786-0 renal, 93%; in the test on COLO 205 colon, 112%; with DU-145 prostate, 39.9%; in the test on K-562 leukemia, -11.6% (active). Also, the growth with MALME-3M melanoma is 66.2%; in the test with MDA-MB-231 breast it was 70.5%; with RXF 393 renal, 81.1%; in the test with SF-268 CNS it was 55.1%; in the test with SF-295 CNS, 87.3%; with SF-539 CNS it was 7.96% (active). In addition, the growth in the test with UACC-257 melanoma is 71%; in the test on M14 melanoma, 95.1%.

Turning to `CCOC(=O)c1c(NC(=O)c2ccccc2)sc2c3c(ccc12)OCN(C)C3`, the growth with NCI-H23 lung was 12.8%; with NCI-H226 lung it was 87.8%; in the test on NCI-H322M lung, -11.3% (active); in the test with HOP-62 NSCLC, 52.2%; in the test with NCI-H460 lung, -67.9% (active); in the test with HOP-92 NSCLC it was -4.6% (active). The growth in the test with NCI-H522 lung is -51.4% (active); in the test with A549/ATCC NSCLC, 22.2%; in the test on 786-0 renal, -79% (active); in the test on COLO 205 colon it was -54.7% (active); in the test on DU-145 prostate, 11.6%; in the test with K-562 leukemia it was -53.3% (active). Further, the growth is -89.2% (active) in the test with MALME-3M melanoma; -74.7% (active) in the test on MDA-MB-231 breast; -73% (active) in the test with RXF 393 renal; 9.19% (active) in the test on SF-268 CNS; -76.8% (active) in the test on SF-295 CNS; -43.7% (active) in the test on SF-539 CNS. Also, the growth in the test on UACC-257 melanoma is -62.2% (active); in the test on M14 melanoma, -74.2% (active).

Take `Cc1ccc(S(=O)(=O)N2CCCN(c3nc(-c4ccccc4)nc4nc(-c5ccccc5)oc34)CC2)cc1`: the growth in the test on NCI-H23 lung is 100%; with NCI-H226 lung, 99.5%; in the test on NCI-H322M lung, 97.3%; in the test with HOP-62 NSCLC it was 101%; in the test on NCI-H460 lung, 103%; in the test with HOP-92 NSCLC it was 110%. For the same molecule, the growth in the test with NCI-H522 lung was 83.6%; with A549/ATCC NSCLC, 106%; in the test on 786-0 renal, 102%; in the test on COLO 205 colon, 124%; in the test with DU-145 prostate, 113%; in the test on K-562 leukemia, 97.3%. Moreover, the growth with MALME-3M melanoma was 111%; in the test on MDA-MB-231 breast, 96.8%; with RXF 393 renal, 128%; with SF-268 CNS, 106%; in the test with SF-295 CNS it was 105%; with SF-539 CNS it was 96%. The results for the growth in the test with UACC-257 melanoma and with M14 melanoma were 108% and 110%, respectively.

As for `O=C1/C(=C/c2c[nH]c(=O)[nH]c2=O)SC(=S)N1Cc1ccccc1`, the growth in the test with NCI-H23 lung is 96.4%; in the test with NCI-H226 lung, 102%; with NCI-H322M lung, 95.1%; in the test on HOP-62 NSCLC, 101%; with NCI-H460 lung, 105%; with HOP-92 NSCLC it was 98.5%. For the same molecule, the growth is 90.7% in the test on NCI-H522 lung; 101% with A549/ATCC NSCLC; 100% in the test with 786-0 renal; 88.2% in the test with COLO 205 colon; 102% in the test with DU-145 prostate; 101% with K-562 leukemia. The growth with MALME-3M melanoma was 97.6%; with MDA-MB-231 breast, 101%; in the test on RXF 393 renal, 110%; in the test with SF-268 CNS it was 95.2%; with SF-295 CNS, 102%; with SF-539 CNS it was 96.9%. Besides, the growth with UACC-257 melanoma is 104%; with M14 melanoma it was 98.8%.

For the origin of these results see PubChem BioAssay (NCI).
